For 44 compounds, inhibition results are on record in PubChem BioAssay AID651704 (Broad Institute, 2012).

Broadly, the inhibition is the change of the read-out against control, counted positive when it falls.

SMILES strings stand for the structures. About 1,600 (0.46%) of roughly 350,000 compounds were called active. The sample holds actives, similar compounds and a random draw of the others, so the mix is not that of the screen. Unmarked numbers belong to inactive results.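 The calls were made as follows: active = every replicate reaching a set inhibition limit, whatever the replicate mean (cut at about 25% in these data); inconclusive = mean inhibition reaches that limit but some replicates miss it; inactive = the rest.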

In this experiment the target is Protein AF-9 (Homo sapiens) (UniProt P42568). The experiment in a line: MLL-AF4/AF9 protein interaction blockers – biochemical, AlphaScreen, biotin-AF4 peptide, FLAG-AF9, single point, primary screen (AID 651704).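 Also: 0% = plate neutral control median and 100% = total signal loss.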 The following applies: biotin-AF4 peptide binding to FLAG-AF9, at 10 µM, stronger effect = higher value. (In Alpha technology, singlet oxygen from a donor bead excites a nearby acceptor bead.)
Chain of Protein AF-9 (Homo sapiens) (P42568 whole entry, looked up): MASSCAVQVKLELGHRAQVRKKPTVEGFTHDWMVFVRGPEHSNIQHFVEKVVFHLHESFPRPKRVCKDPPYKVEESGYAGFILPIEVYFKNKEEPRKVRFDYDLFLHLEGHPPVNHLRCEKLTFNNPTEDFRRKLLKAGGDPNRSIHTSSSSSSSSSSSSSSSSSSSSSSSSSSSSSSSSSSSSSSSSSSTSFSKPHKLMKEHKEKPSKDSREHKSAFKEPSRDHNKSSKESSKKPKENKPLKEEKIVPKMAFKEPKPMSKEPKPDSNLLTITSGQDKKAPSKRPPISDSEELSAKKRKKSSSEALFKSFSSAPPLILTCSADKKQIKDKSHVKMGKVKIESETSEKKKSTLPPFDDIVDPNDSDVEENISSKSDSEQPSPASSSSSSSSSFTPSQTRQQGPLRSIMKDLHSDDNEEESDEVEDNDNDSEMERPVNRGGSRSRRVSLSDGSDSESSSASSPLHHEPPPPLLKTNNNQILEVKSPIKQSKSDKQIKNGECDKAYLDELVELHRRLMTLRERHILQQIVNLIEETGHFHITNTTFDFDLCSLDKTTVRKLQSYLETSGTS
`O=C(Nc1nnc(COc2ccccc2)s1)Nc1ccccc1F`: the inhibition was 36% (active). Take `CCCNC(=O)N1CC2(CCN(Cc3ccc(F)cc3)CC2)c2c([nH]c3cc(OC)ccc23)[C@@H]1CO`: the inhibition was 29.6% (active). The value for `CCC(=O)N1C[C@H](C)[C@H](OC)CN(C)C(=O)c2cc(NC(=O)Nc3cccc(F)c3)ccc2OC[C@@H]1C` was 2.75%. Under `N#C[C@@H]1[C@H](c2ccccc2-c2cccc(F)c2)[C@@H](CO)N1C(=O)C1CCCC1` stands -0.992%. Under `Cc1ccc2c(c1)C1CN(C)CCC1N2C(=S)Nc1ccc(OC(F)F)cc1` (centres undefined) stands 5.25%; under `COc1cccc2sc3cc(NCC[C@@H]4CCCN4C)ccc3c(=O)c12`, 3.58%; under `O=C1CC[C@@H]2CC3(C[C@@H]4CCN1[C@H]24)Nc1cc([N+](=O)[O-])ccc1NC3=NC1CCCCC1` (some centres undefined), 5.39%.

For the compound `O=C(NCCCN1CCOCC1)c1cc(-c2ccc(Cl)cc2)on1`, the inhibition is -5.39%. Under `COc1cccc(C2c3[nH]c4ccccc4c3CCN2Cc2cccc(C)n2)c1` (centres undefined) stands 16.4%; under `CC(C)=CCCC1(C)C=Cc2c(ccc3c2[nH]c2cc(O)c(C)cc23)O1` (centres undefined), 26.9% (active). Under `Cc1ccc(S(=O)(=O)Nc2ccc3c(c2)C(=O)N([C@@H](C)CO)C[C@@H](C)[C@@H](CN(C)S(=O)(=O)c2ccc(C)cc2)O3)cc1` stands -1.03%; under `CCCC#Cc1ccc([C@H]2[C@@H](CO)N3C(=O)CN(C(=O)c4ccncc4)C[C@H]23)cc1`, -2.78%; under `C[C@@H]1CN([C@@H](C)CO)C(=O)c2cc(N(C)C)ccc2O[C@@H](C)CCCCO[C@H]1CN(C)Cc1ccncc1`, -1.22%. As to `Cc1noc(C)c1NC(=O)Nc1ccc2c(c1)CC(=O)N([C@H](C)CO)C[C@@H](C)[C@@H](CN(C)S(=O)(=O)c1ccc(Cl)cc1)O2`, the inhibition was -0.675%. Consider `Cc1ccccc1C(=O)Nc1ccc(N2CCCCCC2)cc1`, for which the inhibition was 27.9% (active).

As to `C#CCOCCOCCOCCNc1nc(N2CCN(C(=O)[C@H](CO)n3cc([C@@H](N)C(C)C)nn3)CC2)nc(N2CCN(C(=O)[C@H](CCC(=O)O)n3cc([C@@H](N)[C@H](C)CC)nn3)CC2)n1`, the inhibition is 0.229%. Under `O=C(O)c1ccc(N/N=C/c2cn(-c3ccccc3)nc2-c2cccs2)cc1` stands 3.91%.

Turning to `Cc1ccc(S(=O)(=O)NCC[C@H]2CC[C@H](NC(=O)c3ccccn3)[C@H](CO)O2)cc1`, the inhibition is 1.07%. The value for `O=[N+]([O-])c1ccccc1Nc1ccc(O)cc1` was 28.1% (active). The value for `CC1CCN(C(=O)c2ccc3c(c2)NC(=O)CN3)CC1` was 4.92%; that for `COCC#Cc1ccc([C@@H]2[C@@H](CO)N3C(=O)CN(C(=O)C4CCOCC4)C[C@@H]23)cc1` was -0.906%. Regarding `Cc1cccc(C)c1NC(=O)CNC(=O)c1ccc2c(c1)OCCO2`, the inhibition is -2.49%. Under `Nc1ccccc1C(=O)NC1CCCCNC1=O` (centres undefined) stands -2.44%.

Take `Cc1cc(C)nc(N/N=C/c2c(CO)cnc(C)c2O)n1`: the inhibition was -5.08%. Take `CC(=O)Nc1cc(-c2ccc(N3CCN(C)CC3)cc2)cn2c(-c3cccc(C(=O)N(C)C)c3)cnc12`: the inhibition is 9.58%. Turning to `CN(C)C(=O)C[C@@H]1C[C@@H]2c3cc(NC(=O)C4CCOCC4)ccc3O[C@@H]2[C@@H](CO)O1`, the inhibition was -3.12%. On to `Cc1cc2c(cc1C)NC1(C[C@H]3CCC(=O)N4CC[C@@H](C1)[C@@H]34)C(=NC(C)(C)CC(C)(C)C)N2` (some centres undefined), for which the inhibition is 54.9% (active). In the case of `CN(C)C(=O)c1cccc(-c2cnc3c(NC=O)cc(-c4ccc(F)cc4)cn23)c1`, the inhibition was 3.38%. Under `COc1ccc(C(=O)C2CCCN(Cc3cccn3-c3ccccn3)C2)c(C)c1` (centres undefined) stands 11.3%; under `COc1ccccc1S(=O)(=O)N(C)C[C@@H]1Oc2cc(C#CCC3CCCC3)ccc2S(=O)(=O)N([C@H](C)CO)C[C@H]1C`, 2.17%; under `CCN(CC)c1ccc(/C=N/NC(=O)c2cnccn2)c(O)c1`, -1.45%. As to `CC(C)NC(=O)Nc1ccc2c(c1)C(=O)N([C@@H](C)CO)C[C@H](C)[C@H](CN(C)C(=O)NC1CCCCC1)OCCCC[C@@H](C)O2`, the inhibition was -3.2%. Turning to `CN1CCN(C(=O)C[C@H]2C[C@@H]3c4cc(NC(=O)Nc5ccc(C(F)(F)F)cc5)ccc4O[C@@H]3[C@H](CO)O2)CC1`, the inhibition is 6.81%.

As for `COc1cccc(S(=O)(=O)Nc2ccc3c(c2)[C@H]2C[C@H](CC(=O)O)O[C@H](CO)[C@H]2O3)c1`, the inhibition is -1.01%.

With `Cc1noc(C)c1NC(=O)N(C)C[C@@H]1OCCCC[C@@H](C)Oc2ccc(NC(=O)C3CCCCC3)cc2C(=O)N([C@@H](C)CO)C[C@H]1C`, the inhibition is -0.114%. Consider `COc1ccc(Cn2c(=S)[nH]c3cc(C(=O)NCCCN4CCOCC4)ccc3c2=O)cc1`, for which the inhibition was -9.96%. The value for `COc1cc(/C=C/C(=O)OCC(=O)c2ccccc2)cc(OC)c1OC` was 4.16%.

Regarding `COc1ccc(NC(=O)Nc2ccc3c(c2)[C@H]2C[C@H](CC(=O)NC4CCCC4)O[C@@H](CO)[C@H]2O3)cc1`, the inhibition was 0.232%.

For `CN(C)C(=O)c1cccc(-c2ccc([C@H]3[C@H](CO)N4C(=O)CN(C(=O)C5CCCCC5)C[C@@H]34)cc2)c1`, the inhibition is -3%.

Consider `C/C=C/c1ccccc1[C@@H]1[C@@H](C#N)N(C(=O)Cc2ccccn2)[C@H]1CO`, for which the inhibition was 0.68%.

On to `CN(C)c1ccc(Nc2c3c4c(cccc4n(C)c2=O)C(=O)c2ccccc2-3)cc1`, for which the inhibition was 64.1% (active). Under `O=C(c1ccccn1)N1CC2(C1)[C@H](c1ccccc1)[C@H](CO)N2C(=O)C1CCCC1` stands -1.83%. As for `COc1ccc(S(=O)(=O)NC[C@@H]2CC[C@@H]3[C@@H](CN3Cc3cc(F)ccc3F)O2)cc1`, the inhibition was 17.9%. With `CO[C@@H]1CN(C)C(=O)c2ccc(NC(=O)C3CCCC3)cc2OC[C@H](C)NC[C@@H]1C`, the inhibition was -0.502%.
